Each target was assayed with C#CCNC(=O)CCSSCCC(=O)NCCc1ccc(C=O)c(C=O)c1 (assay: lysine labeling ratio R10:1 (500 µM / 50 µM probe), SILAC-ABPP in living cells; higher = lower intrinsic lysine reactivity toward the probe, active = 2 or less). Conditions: HeLa; probe concentrations 500 vs 50 µM.
Procedure, shortened: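 The two probe levels, 50 µM and 500 µM, of an alkyne-tagged, disulfide-linked lysine probe were applied to living light and heavy SILAC HeLa cells in PBS at room temperature, and the labels were run in both forward and reverse orientation. Mixed lysates underwent biotin-azide click chemistry, trypsin digestion, neutravidin capture, DTT release and alkylation before LC-MS/MS on a TIMS-TOF Pro. R is the filtered median high-probe/low-probe MS1 peptide ratio for each lysine, summarised as the median over forward and reverse replicates. Nothing above 20 is reported; such values are set to 20.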

UniProt O75054, sequence (O75054 whole entry): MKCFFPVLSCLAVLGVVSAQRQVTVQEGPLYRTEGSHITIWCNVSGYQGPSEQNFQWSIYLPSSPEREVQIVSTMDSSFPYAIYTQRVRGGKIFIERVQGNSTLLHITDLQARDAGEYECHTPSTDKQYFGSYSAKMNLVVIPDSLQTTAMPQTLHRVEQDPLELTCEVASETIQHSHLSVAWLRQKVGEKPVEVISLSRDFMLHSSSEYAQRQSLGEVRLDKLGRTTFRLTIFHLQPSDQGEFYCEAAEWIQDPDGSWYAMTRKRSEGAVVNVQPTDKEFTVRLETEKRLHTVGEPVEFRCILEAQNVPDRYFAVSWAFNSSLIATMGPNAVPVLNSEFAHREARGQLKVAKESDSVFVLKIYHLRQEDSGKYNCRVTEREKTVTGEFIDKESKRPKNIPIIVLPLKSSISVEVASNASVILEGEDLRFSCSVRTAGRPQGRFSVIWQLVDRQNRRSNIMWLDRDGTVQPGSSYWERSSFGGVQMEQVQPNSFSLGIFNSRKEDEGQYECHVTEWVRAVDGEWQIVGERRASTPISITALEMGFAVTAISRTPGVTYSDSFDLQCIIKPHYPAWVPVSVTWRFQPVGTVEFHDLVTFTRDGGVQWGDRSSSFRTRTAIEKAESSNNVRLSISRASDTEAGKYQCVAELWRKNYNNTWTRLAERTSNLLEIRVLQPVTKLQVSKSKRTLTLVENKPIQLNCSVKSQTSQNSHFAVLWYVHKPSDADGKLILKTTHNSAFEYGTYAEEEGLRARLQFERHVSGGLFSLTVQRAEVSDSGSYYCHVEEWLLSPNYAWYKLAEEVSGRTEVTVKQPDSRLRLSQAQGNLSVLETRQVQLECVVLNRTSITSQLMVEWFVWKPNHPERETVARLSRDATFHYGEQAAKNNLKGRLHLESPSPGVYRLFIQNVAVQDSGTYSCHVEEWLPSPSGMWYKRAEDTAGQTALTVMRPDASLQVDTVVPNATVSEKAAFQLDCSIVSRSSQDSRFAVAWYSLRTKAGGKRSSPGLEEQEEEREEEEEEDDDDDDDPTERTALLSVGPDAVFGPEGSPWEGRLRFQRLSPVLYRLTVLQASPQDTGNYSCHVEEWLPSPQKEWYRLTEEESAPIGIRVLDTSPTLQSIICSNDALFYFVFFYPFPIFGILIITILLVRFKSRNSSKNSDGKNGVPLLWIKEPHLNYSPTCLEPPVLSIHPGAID
UniProt Q14118, sequence (Q14118 whole entry): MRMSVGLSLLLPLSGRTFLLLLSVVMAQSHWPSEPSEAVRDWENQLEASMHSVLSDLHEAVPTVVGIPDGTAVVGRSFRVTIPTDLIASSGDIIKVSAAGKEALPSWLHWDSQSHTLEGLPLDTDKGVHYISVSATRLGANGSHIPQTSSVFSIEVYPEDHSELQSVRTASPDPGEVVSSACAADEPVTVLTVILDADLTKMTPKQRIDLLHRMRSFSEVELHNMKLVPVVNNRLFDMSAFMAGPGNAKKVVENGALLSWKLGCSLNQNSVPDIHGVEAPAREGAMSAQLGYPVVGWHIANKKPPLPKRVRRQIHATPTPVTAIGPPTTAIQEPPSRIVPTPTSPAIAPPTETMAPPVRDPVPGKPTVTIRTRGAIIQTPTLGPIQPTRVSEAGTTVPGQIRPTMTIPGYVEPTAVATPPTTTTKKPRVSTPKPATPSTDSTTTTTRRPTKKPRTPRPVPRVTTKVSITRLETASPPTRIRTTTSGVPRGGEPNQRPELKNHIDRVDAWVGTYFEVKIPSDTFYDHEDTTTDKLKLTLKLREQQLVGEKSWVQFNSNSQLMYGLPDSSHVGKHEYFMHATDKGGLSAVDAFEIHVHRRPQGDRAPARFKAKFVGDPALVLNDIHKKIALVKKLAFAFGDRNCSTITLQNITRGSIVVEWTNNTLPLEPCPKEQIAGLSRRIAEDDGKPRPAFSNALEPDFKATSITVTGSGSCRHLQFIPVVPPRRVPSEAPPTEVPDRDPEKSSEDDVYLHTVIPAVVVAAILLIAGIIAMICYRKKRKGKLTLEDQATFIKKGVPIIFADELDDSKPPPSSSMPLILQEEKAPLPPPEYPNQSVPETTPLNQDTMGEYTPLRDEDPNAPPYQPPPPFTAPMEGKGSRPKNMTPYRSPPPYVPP
UniProt P20908, sequence (P20908 whole entry): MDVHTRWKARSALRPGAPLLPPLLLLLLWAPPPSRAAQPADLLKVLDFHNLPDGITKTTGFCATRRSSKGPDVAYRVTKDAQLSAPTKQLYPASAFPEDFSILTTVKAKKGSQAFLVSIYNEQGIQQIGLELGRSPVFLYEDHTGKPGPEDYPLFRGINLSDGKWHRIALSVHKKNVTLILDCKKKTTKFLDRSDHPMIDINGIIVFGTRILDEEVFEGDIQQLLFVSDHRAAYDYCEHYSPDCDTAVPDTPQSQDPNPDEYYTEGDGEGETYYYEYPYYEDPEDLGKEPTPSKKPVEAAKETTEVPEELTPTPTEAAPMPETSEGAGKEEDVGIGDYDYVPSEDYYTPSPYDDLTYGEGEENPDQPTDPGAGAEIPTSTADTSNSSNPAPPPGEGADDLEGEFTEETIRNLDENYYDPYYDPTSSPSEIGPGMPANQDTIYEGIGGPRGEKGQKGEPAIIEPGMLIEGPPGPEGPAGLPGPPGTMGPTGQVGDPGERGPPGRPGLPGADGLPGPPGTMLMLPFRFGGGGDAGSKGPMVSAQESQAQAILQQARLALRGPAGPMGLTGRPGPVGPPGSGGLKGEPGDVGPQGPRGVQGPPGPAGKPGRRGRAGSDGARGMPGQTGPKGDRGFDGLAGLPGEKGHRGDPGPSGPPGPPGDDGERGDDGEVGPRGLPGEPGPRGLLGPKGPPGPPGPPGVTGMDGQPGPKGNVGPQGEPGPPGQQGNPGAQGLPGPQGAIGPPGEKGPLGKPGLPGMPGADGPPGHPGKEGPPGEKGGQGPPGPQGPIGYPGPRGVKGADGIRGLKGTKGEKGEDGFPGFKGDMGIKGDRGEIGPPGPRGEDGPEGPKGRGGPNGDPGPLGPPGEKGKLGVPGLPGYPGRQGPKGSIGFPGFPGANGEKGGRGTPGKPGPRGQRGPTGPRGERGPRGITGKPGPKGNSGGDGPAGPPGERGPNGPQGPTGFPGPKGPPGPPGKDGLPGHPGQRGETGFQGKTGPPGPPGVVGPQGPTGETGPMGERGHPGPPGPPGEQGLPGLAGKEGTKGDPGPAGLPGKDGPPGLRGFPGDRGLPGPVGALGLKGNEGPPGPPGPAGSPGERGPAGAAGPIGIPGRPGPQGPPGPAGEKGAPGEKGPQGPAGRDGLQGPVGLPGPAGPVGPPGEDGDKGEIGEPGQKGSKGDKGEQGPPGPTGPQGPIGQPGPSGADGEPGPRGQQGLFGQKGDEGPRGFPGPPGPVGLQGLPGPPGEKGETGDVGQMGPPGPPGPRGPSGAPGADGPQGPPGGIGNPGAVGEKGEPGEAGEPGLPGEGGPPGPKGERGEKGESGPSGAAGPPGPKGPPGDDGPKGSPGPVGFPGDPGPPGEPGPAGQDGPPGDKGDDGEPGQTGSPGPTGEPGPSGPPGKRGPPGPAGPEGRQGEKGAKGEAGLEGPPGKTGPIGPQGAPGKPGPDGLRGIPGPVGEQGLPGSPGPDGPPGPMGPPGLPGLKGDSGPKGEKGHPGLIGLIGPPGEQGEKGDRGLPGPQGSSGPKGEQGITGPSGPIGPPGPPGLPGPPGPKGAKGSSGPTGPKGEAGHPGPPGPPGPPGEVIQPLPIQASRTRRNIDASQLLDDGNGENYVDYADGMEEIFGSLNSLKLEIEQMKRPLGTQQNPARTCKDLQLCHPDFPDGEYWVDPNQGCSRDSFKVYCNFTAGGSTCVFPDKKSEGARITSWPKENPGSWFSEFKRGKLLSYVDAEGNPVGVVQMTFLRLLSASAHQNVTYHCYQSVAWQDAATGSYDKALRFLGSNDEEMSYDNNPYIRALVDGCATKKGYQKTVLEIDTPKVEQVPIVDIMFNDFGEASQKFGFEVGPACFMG
UniProt P23528, sequence (P23528 whole entry): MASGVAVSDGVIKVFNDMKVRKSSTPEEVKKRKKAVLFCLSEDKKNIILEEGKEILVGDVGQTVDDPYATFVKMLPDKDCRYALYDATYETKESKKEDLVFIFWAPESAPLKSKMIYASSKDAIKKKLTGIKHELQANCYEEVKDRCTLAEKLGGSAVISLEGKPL
UniProt P07910, sequence (P07910 whole entry): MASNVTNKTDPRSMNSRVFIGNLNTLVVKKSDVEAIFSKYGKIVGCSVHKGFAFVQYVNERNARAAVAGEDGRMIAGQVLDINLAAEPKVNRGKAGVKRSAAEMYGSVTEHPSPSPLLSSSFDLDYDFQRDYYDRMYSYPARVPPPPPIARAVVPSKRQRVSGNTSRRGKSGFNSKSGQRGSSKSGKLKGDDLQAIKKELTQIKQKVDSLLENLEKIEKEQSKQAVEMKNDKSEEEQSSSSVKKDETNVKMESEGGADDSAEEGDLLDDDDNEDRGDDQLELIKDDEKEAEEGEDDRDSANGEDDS
UniProt P15529, sequence (P15529 whole entry): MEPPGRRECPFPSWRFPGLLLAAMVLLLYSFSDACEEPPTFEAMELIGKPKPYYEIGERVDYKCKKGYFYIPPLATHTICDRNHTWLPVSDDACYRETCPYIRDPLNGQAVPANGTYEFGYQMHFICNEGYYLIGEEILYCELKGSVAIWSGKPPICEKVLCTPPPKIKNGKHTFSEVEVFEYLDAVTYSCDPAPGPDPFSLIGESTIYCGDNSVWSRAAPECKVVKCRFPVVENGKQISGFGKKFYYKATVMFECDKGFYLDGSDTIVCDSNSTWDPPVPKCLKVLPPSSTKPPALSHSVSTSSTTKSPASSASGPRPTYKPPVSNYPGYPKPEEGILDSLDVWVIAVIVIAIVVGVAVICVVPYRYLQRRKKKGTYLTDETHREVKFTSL
UniProt P19256, sequence (P19256 whole entry): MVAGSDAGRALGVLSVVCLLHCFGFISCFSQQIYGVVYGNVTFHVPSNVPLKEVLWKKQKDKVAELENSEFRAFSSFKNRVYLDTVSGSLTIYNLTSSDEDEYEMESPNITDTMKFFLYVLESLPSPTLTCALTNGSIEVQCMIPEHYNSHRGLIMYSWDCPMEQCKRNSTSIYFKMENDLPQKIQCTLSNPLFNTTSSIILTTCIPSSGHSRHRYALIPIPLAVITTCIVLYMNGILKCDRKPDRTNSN

Lysine labeling ratio R10:1, inactive:
SEMA3C (lysine site: K416) (UniProt Q99985) 2.36
CFL1 (lysine site: K144) (UniProt P23528) 3.15
S100A4 (lysine site: K57) (UniProt P26447) 3.85
RER1 (lysine site: K181) (UniProt O15258) 7.46
CD58 (lysine site: K167) (UniProt P19256) 2.06
CLTC (lysine site: K637) (UniProt Q00610) 2.63
COL5A1 (lysine site: K605) (UniProt P20908) 2.05
SPTAN1 (lysine site: K825) (UniProt Q13813) 4.08
AK2 (lysine site: K28) (UniProt P54819) 10.2
YBX1 (lysine site: K137) (UniProt P67809) 7.5
UniProt Q15149 (lysine site: K877) 2.95
IGSF3 (lysine site: K884) (UniProt O75054) 4.12
IGF2R (lysine site: K303) (UniProt P11717) 2.37
EGFR (lysine site: K500) (UniProt P00533) 12.8
FRAS1 (lysine site: K380) (UniProt Q86XX4) 2.25
RPS3A (lysine site: K46) (UniProt P61247) 3.87
EPHA2 (lysine site: K468) (UniProt P29317) 3.11
EHD1 (lysine site: K220) (UniProt Q9H4M9) 4.05
L1CAM (lysine site: K381) (UniProt P32004) 14
HNRNPC (lysine site: K176) (UniProt P07910) 3.1
DAG1 (lysine site: K500) (UniProt Q14118) 4.65
CD46 (lysine site: K224) (UniProt P15529) 6.48
VIM (lysine site: K373) (UniProt P08670) 7.19
GDI2 (lysine site: K435) (UniProt P50395) 4.66

Lysine labeling ratio R10:1, active:
ITGA6 (lysine site: K310) (UniProt P23229) 1.72
DSTN (lysine site: K78) (UniProt P60981) 1.54
ASPH (lysine site: K609) (UniProt Q12797) 1.47
PDIA3 (lysine site: K129) (UniProt P30101) 1.94
SDC2 (lysine site: K141) (UniProt P34741) 1.35
HM13 (lysine site: K61) (UniProt Q8TCT9) 1.69
ICAM1 (lysine site: K67) (UniProt P05362) 1.69
ITGA5 (lysine site: K965) (UniProt P08648) 0.705
UniProt P62899 (lysine site: K31) 1.97
UniProt Q9NYQ6 (lysine site: K1830) 0.925
RAB2A (lysine site: K130) (UniProt P61019) 1.45
UniProt P55072 (lysine site: K696) 1.22
EPRS (lysine site: K328) (UniProt P07814) 1.73
TAGLN2 (lysine site: K156) (UniProt P37802) 1.43
ACTR3 (lysine site: K42) (UniProt P61158) 1.04
UniProt Q15046 (lysine site: K479) 1.78

Source: the supplement of paper PMC11001985
